Consider 29 molecules from the supplement of paper PMC4380459.

This assay relates to tubulin (bovine brain). Nature of the assay: tubulin polymerization end-point dOD, fold change relative to DMSO vehicle; higher = more polymerization (stabilization). Conditions: 50 µM; 60 min; 37 °C. A digest of the protocol:
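The reported figure is the end-point optical density change as percent fold change against DMSO vehicle, with each run scaled by the means and standard deviations of DMSO and reference-control wells. Tubulin from bovine brain (Cytoskeleton HTS-Tubulin polymerization kit, 4 mg/ml in G-PEM buffer) was assembled on ice with compound at a final 50 μM in 0.5% DMSO in 384-well plates. Absorbance at 340 nm was then read each minute for 1 hour at 37°C in a Tecan reader.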

With `COc1cc2c(cc1OC)C(c1cccs1)N(C(=O)Nc1ccc(Cl)cc1)CC2` (centres undefined), the “tubulin polymerization end-point dOD” value worked out at 70.5%.
Under `Cc1cc2cc3c(cc2nc1SCC(=O)NC(C)(C)C)CCC3` stands 63.4%.
Under `CC(=O)c1c(C)oc2c1cc(NS(=O)(=O)c1ccc(Cl)cc1)c1ccccc12` stands 2.59%; under `CCc1cc2cc3c(cc2nc1SCC(=O)Nc1ccccc1Cl)OCCO3`, 11.4%; under `O=C(Nc1ncc(Cc2ccc(Cl)cc2Cl)s1)c1cnccn1`, 6.51%.
Next, `O=C(Nc1ccc(N2CCc3sccc3C2)nc1)c1ccccc1Br`: 14.9%; `COc1cc(C(=O)Nc2ccc3c(c2)Nc2ccccc2CC3)cc(OC)c1OC`: -20.1%; `O=C(N/N=C/c1ccc2c3c(cccc13)CC2)C1COc2ccccc2O1` (centres undefined): 28.5%.
On to `CC(C)n1ncc2cc(C(=O)Nc3cccc4c3CCCC4)cnc21`, for which the “tubulin polymerization end-point dOD” value was -23.5%.
Next, `COc1ccc(OC)c(NC(=O)CSc2nc3ccc(OC)cc3cc2C)c1`: -30.7%; `COc1ccc(-n2nnnc2SCc2cc3c(cc2Br)OCO3)cc1`: -14.8%; `O=C1CCCN1Cc1ccc(-c2ccccc2CNc2ncccn2)cc1`: -32.9%.
Under `CCOC(=O)c1[nH]c(C)c(C(=O)c2cc(F)ccc2F)c1C` stands 5.16%; under `CS(=O)(=O)N1CCCc2cc(C(=O)Cn3cnc4scc(-c5ccc(F)cc5)c4c3=O)ccc21`, -30.9%; under `COc1cc(C2NC(=O)c3ccccc3N2)cc2c1OCO2` (centres undefined), -31.5%.
Under `COc1ccc(Cc2cnc(NC(=O)c3sc4ccccc4c3Cl)s2)cc1` stands 169%; under `CCOC(=O)Nc1nc2ccccc2[nH]1`, 0.459%.
For `COc1ccc(CCNC(=O)CSc2nc3cc4c(cc3cc2C)OCO4)cc1OC`, the “tubulin polymerization end-point dOD” value was -49.9%.
Take `CCOc1ccc2nc(SCC(=O)Nc3ccc(OC)cc3OC)c(C)cc2c1`: the “tubulin polymerization end-point dOD” value was 14.5%.
Next, `Cc1cc2cc3c(cc2nc1SCC(=O)Nc1c(C)cccc1C)OCO3`: 145%; `COc1ccc(C2(C(=O)NC(C)c3nc(-c4ccncc4)n[nH]3)CC2)cc1` (centres undefined): -41.3%.
Under `CCS(=O)(=O)N1CCc2cc(C(=O)Cn3cnc4sc(C)c(-c5ccccc5)c4c3=O)ccc21` stands 38.3%; under `COc1cccc(/C=C(/Cl)c2nc3cc(OC)c(OC)cc3c(=O)[nH]2)c1`, 42.1%; under `CS(=O)(=O)c1ccc(C(=O)Nc2ncc(Cc3cccc(Cl)c3Cl)s2)cc1`, -8.57%.
With `N#Cc1cc2cc3c(cc2nc1SCC(=O)Nc1ccccc1Cl)OCCO3`, the “tubulin polymerization end-point dOD” value came to 17.2%.
Under `COc1ccc(NC(=O)CSc2nc3cc4c(cc3cc2C#N)OCO4)c(OC)c1` stands 23.6%.
On to `Cc1ccc(C)c(NC(=O)CSc2nc3cc4c(cc3cc2C#N)OCO4)c1`, for which the “tubulin polymerization end-point dOD” value was determined as 52.6%.
Next, `O=C(Nc1ccc2c(c1)OCCO2)C(=O)Nc1cccc2cccnc12`: 76%; `COc1cccc(N2CCN(C(=O)c3cn(-c4ccccc4)nc3-c3cccnc3)CC2)c1`: -111%.
